KDM5B inh: Primary screen for KDM5B Histone Demethylases FDH-coupled qHTS; 220,000 tested, 2.6% active; KDM5B demethylase, FDH-coupled NADH fluorescence (FDH is formaldehyde dehydrogenase); Lysine-specific demethylase 5B (Homo sapiens), Q9UGL1; AID 1347165, 2019; Potency, µM (series often up to 57.7 µM), usual class: inhibitors; further: potency means the concentration at half of the fitted maximal effect; 0% is about no effect; nearly all actives have a fitted effect of over 70% in size
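Here, H3K4me3 peptide (12.5 µM in substrate mix) is demethylated by KDM5BΔAP, 200 nM final, after 10 min compound exposure. Formaldehyde product is coupled through FDH (0.25 U/mL in mix) to NADH fluorescence; 30-min ΔRFU feeds dose-response curves.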
SNCA viab count: GF-AFC viability counterscreen for inhibitors of alpha-synuclein gene (SNCA) expression; Potency, µM (titrated, usually from 57.1 µM), inactives show at the highest dose activity change, negative = cytotoxicity, usual class: cytotoxic; 150,000 tested, 0.12% active; HEK-293-SNCA-luc viability, GF-AFC fluorescence, 24 h; AID 1671193, 2021;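 further: potency means the concentration at half of the fitted maximal effect; 0% = DMSO-treated cells and -100% = medium-only wells without cells; nearly all actives have a fitted effect of over 30% in size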
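Cytotoxicity counterscreen: after 24 h compound treatment of genome-edited SNCA-luciferase HEK-293 cells, live-cell protease substrate GF-AFC read by fluorescence after 30 min; activity scaled between DMSO (0%) and medium-only (-100%), curves Hill-fitted.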
SNCA expr inh: Primary qHTS assay for inhibitors of alpha-synuclein gene (SNCA) expression; HEK-293 SNCA-luciferase knock-in, luminescence, 24 h; Potency, µM (doses to about 57.2 µM), without a hit: at the top dose activity change, negative = inhibition, usual class: inhibitors; 140,000 tested, 0.17% active;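 further: potency means the concentration at half of the fitted maximal effect; plate controls were DMSO cells for no effect and cell-free wells for full effect; nearly all actives have a fitted effect of over 45% in size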
IP6K1 inh: Primary qHTS assay for small molecule inhibitors of Inositol hexaphosphate kinase 1 (IP6K1); IP6K1 kinase, ADP-Glo luminescence, 2 h; active compounds read low; activity change, % (series mostly up to about 58 µM); 140,000 tested, 0.81% active; AID 1645851, 2021; in the data active means activity change below about -25%; further: on the % scale 0 is the no-effect control and ±100 the full control effect
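ADP-Glo luminescence measures ADP made by human IP6K1 during a 2 h RT reaction with ATP/IP6 (mix at 1.3 mM/130 uM); top library doses 57.5 and 19.1 uM final.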
* hit, by the source's call; i = inactive; ? = inconclusive; . = not tested or not shown; [ ] = another dose, or the depositor's remark. Sampled rows, rich in hits. Any-hit rate of the full collection: about 3%. Unless noted, the call rests on the fitted dose curve; in most records, active means well fitted curve in the direction sought with a large enough effect; inconclusive means small, poorly fitted or top-dose-only effect, or another doubt; inactive means no such curve, though single readings can be large; an effect the other way counts as inactive or inconclusive.

SMILES	KDM5B inh	SNCA viab count	SNCA expr inh	IP6K1 inh
COC(=O)c1cccc(NC(=O)c2cnc(C)cn2)c1	i	.	.	.
CCCCN(CCCC)S(=O)(=O)c1[nH]ncc1C(=O)OCC	i	.	.	.
COc1ccccc1C(=O)N1CCN(c2ccc3nnc(-c4ccccc4)n3n2)CC1	.	.	.	6
CC(C)(Oc1nn(CC2CC2)c2ccc(CN3CCCC3)cc12)C(=O)Nc1cccnc1	28µM*	-10%[87.6 µM]	8%[87.6 µM]	-4
Cc1ccc(C2=NN(C(=O)CNc3ccc(C(=O)N(C)C)cc3)C(c3ccco3)C2)cc1 (stereo not drawn)	i	.	.	.
O=C(c1nccc2ccccc12)N1CCC(c2noc(C3CC3)n2)C1 (stereo not drawn)	i	-3%	-19%	2
CCOCCCNC(=O)Cn1c(=O)c2c(ncn2CCOC)n(Cc2ccccc2)c1=O	i	.	.	.
OCC1(Cc2ccc(F)cc2F)CCCN(c2cnc3ccccc3n2)C1 (stereo not drawn)	28µM*	?	?	-22
Cc1ccc(-c2ncc(NC(=O)c3cc(F)ccc3F)cn2)cc1	28µM*	2%	86%	1
O=c1c2nc(N3CCC(c4ccccc4)CC3)ccc2ncn1Cc1ccccn1	?	-2%[87.6 µM]	-9%[87.6 µM]	-3
O=C(CC(Sc1n[nH]c(-c2ccc(F)cc2)n1)c1ccc(F)cc1)NCc1cccnc1 (stereo not drawn)	i	.	.	.
Cc1cccc(-n2nc(-c3c(C)nc4scc(CC(=O)NC(C)C(C)C)n4c3=O)cc2C)c1C (stereo not drawn)	?	3%	22%	-5
CCc1noc(-c2nc(-c3ccccc3F)no2)n1	i	2%	43%	-20
COc1ccc(C(=O)NC(C)C(=O)N2CCN(c3ccccn3)CC2)cc1F (stereo not drawn)	?	-8%	-24%	4
COc1ccccc1CN1CCc2nc(C(=O)Nc3cccc(C(F)(F)F)c3)oc2CC1	35µM*	-10%	-22%	14
CNCCN1C(=O)CC[C@H]2CN(C(=O)c3ccnc(NC)c3)CC[C@H]21	25µM*	-2%	21%	5
Cc1ccccc1CN1Cc2nc(-c3ccc4c(c3)OCO4)ccc2OCC1=O	35µM*	?	1%[87.6 µM]	-16
CC1(COc2ccccc2)COc2ccc(C(=O)Nc3ccccc3)cc2N1 (stereo not drawn)	?	-6%[87.6 µM]	82%[87.6 µM]	16
Cc1noc([C@@H]2CN(C(=O)c3cccc4[nH]ccc34)C[C@H]2CO)n1	28µM*	1%	23%	1
O=C(c1ccc(-c2cccs2)cc1)N1CCC(C(=O)N2CCC(c3ccccc3)CC2)CC1	.	.	.	0
Cn1cc(-c2cnc3[nH]cc(CC(=O)Nc4cccc(F)c4)c3c2)cn1	28µM*	-21%[87.6 µM]	-8%[87.6 µM]	-16
CCc1ccccc1-n1nc(-c2c(C)nc3scc(CC(=O)NCCC(C)C)n3c2=O)cc1C	25µM*	-21%	?	0
COC(=O)c1ccc(COc2ccccc2Br)cc1	i	.	.	.
CCc1ccc(N2CC(c3noc(-c4ccc(OC)cc4OC)n3)CC2=O)cc1 (stereo not drawn)	32µM*	1%	-3%	-1
CC1=C(C(=O)Nc2ccccc2C)C(c2cccs2)n2nc(SCc3cc(C)ccc3C)nc2N1 (stereo not drawn)	i	7%	-6%	0
SMILES	KDM5B inh	SNCA viab count	SNCA expr inh	IP6K1 inh
COc1ccccc1C(=O)NC1CCN(c2ccc3nnc(-c4ccccc4)n3n2)CC1	.	.	.	-5
O=C(CCNc1c(-c2ccc(F)cc2)nc2cnccn12)NC1CCCC1	28µM*	?	2%	-3
COc1cc(-c2ccnc3nc(C4CCC4)nn23)cc(OC)c1OC	22µM*	0%	5%	-6
Cc1cc(CNC(=O)c2cc(-c3ccccc3F)cc3c2OCCN3C)no1	32µM*	-12%[87.6 µM]	?	-22
CN(CCO)c1ccc(-c2nc(CCCc3ccccc3)no2)cn1	?	-6%	106%	-4
CC(C)C(=O)N[C@H]1C[C@@H](Cc2cc(COc3ccccc3)on2)C1(C)C	i	?	-6%[87.6 µM]	8
Cc1cccc(NC(=O)Nc2nnc(N3CCCC3)s2)c1	i	8%	58%	31
COc1cc(CNC(=O)c2nc(-c3ccccc3)oc2C)cc(OC)c1OC	i	.	.	.
COc1nccnc1NC1CCN(C(=O)c2ccccc2)CC1	32µM*	3%	-6%	-5
c1cc(-c2nnc([C@H]3CCN(CC4CCCCC4)C3)o2)ccn1	i	-6%[87.6 µM]	2%[87.6 µM]	1
O=C1CCC(CNC(=O)c2nc(-c3ccccc3)cc3[nH]ccc23)N1 (stereo not drawn)	32µM*	10%[87.6 µM]	24%[87.6 µM]	-19
OCC1CCCN(c2ccc(-c3nc(-c4cccc(C(F)(F)F)c4)no3)cn2)C1 (stereo not drawn)	28µM*	1%	48%	-2
